Assay outcomes as filed in PubChem BioAssay.
FBW7 act: FBW7 E3 ligase activators, primary screen, biochemical, AlphaScreen, human; F-box/WD repeat-containing protein 7 (Homo sapiens), Q969H0; AlphaScreen FBW7–phospho-cyclin E peptide binding, activator screen; normalized activity (activation), % at 26.1 µM; actives 0.13% (n = 650,000); in the data active = normalized activity above about 1.9%;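 note: purified mutant Fbw7 with reduced substrate affinity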
Target sequence (Q969H0 whole entry, looked up): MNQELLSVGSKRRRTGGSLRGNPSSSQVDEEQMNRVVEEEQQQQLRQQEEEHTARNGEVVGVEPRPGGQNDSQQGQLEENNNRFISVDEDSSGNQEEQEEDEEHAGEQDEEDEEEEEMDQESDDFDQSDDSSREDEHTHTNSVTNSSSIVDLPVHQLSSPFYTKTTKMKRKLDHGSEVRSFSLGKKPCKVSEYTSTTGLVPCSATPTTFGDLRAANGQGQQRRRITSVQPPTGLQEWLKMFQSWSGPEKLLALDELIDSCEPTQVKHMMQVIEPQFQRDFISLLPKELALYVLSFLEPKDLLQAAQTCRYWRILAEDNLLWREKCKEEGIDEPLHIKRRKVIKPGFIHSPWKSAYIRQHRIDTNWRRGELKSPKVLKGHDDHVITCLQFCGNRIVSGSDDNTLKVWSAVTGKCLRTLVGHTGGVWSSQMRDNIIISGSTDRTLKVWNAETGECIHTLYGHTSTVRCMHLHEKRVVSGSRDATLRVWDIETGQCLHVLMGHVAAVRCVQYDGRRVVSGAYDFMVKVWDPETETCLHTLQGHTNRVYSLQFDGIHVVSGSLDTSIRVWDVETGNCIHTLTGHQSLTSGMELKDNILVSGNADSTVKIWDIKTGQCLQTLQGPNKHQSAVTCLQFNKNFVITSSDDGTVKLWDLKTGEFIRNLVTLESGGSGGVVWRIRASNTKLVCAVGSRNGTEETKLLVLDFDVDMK
MITF inh: MITF inhibitors, primary screen, biochemical, AlphaScreen, human; actives 0.91% (n = 650,000); AlphaScreen MITF homodimerization, bead proximity signal; Microphthalmia-associated transcription factor (Homo sapiens), O75030; AID 1259374, 2018; inhibition, % at 2.6 µM; in the data active = inhibition above about 50%
GPR151 activ: activators of human GPR151, primary screen, cell-based, PathHunter beta-arrestin, luminescence | activation, % at 11.2 µM | G-protein coupled receptor 151 (Homo sapiens), Q8TDV0 | PathHunter beta-arrestin GPR151 cells | actives 1% (n = 650,000); in the data active = activation above about 4.9%
TEAD-YAP block: TEAD-YAP interaction inhibition, primary screen, TEAD-YAP interaction inhibitor project, luminescence, HEK-TIYL cells; actives 1.4% (n = 640,000); TEAD-Gal4/YAP UAS-luciferase luminescence; inhibition, % at 9.12 µM; in the data active = inhibition above about 32%
Numbers stand for hits; n = inactive. In the library only some 3.4% were active in any assay of this set; here they are far more common.

SMILES | FBW7 act | MITF inh | GPR151 activ | TEAD-YAP block
Cc1cc(C(=O)Nc2nc3c(s2)CCc2ccccc2-3)nn1C | n | n | n | n
O=C(CNC(=O)c1ccccc1)OCc1ccc([N+](=O)[O-])cc1 | n | n | n | n
c1ccc(-n2cnc3c(NCc4nc5ccccc5[nH]4)nc(N4CCC(N5CCOCC5)CC4)nc32)cc1 | n | n | n | 44.5
COC(=O)Cn1cc(/C=C(/C#N)C(=O)Nc2ccc(F)cc2)c2ccccc21 | n | n | n | n
CCn1c(C)nc2cc(C(=O)N/N=C/c3ccc(O)c(O)c3O)ccc21 | n | 75 | n | n
CCOC(=O)C1=C(C)NC2=C(C(=O)C(C(=O)OCC)C(c3cccc(OC)c3)C2)C1c1ccc(C(C)(C)C)s1 (stereo not given) | n | n | n | n
COc1ccc(CC(=O)Nc2ccc(Cl)cc2C(=O)O)cc1 | n | n | n | n
O=C(Cc1ccccc1)Nc1ccc(Br)cc1 | n | n | n | n
Cc1cc(C)n(CCc2nc3c4ccccc4nc(=S)n3[nH]2)n1 | n | n | n | 49
CCn1nc(C(=O)Nc2cc(C)nn2-c2nc3ccccc3s2)cc1C | n | n | n | n
O=C(N/N=C/c1cc(Br)c(O)c(Br)c1)c1cc(O)c(O)c(O)c1 | n | 90 | n | n
c1cc(-n2cnc3c(NC4CC4)nc(N4CCN(Cc5ccc6c(c5)OCO6)CC4)nc32)cs1 | n | n | n | 37
CS(=O)(=O)C1=NN2C(=N)/C(=C\c3ccc(SCc4ccco4)o3)C(=O)N=C2S1 | n | 79 | n | n
CCNC(=O)c1ccc(CSc2ccc(C)cc2)cc1 | n | n | n | n
Cc1cccc(NC(=O)c2ccc(C(C)(C)C)cc2)n1 | n | n | n | 44.7
CCNC(=O)N1CCN(Cc2nc3ccccc3[nH]2)CC1 | n | n | n | n
COC(=O)CN1C(=O)S/C(=C/c2ccc(Br)cc2)C1=O | n | n | n | n
COC(=O)/C(=C/c1ccc(F)cc1)NC(=O)c1ccccc1 | n | n | n | n
CCOc1cc(/C=N/n2cnnc2)cc(I)c1O | n | 65.3 | n | n
c1ccc(CC2(c3ccncc3)CCOCC2)cc1 | n | n | n | n
CCOc1cc(/C=C2\SC(N)=NC2=O)ccc1OCC(=O)NCc1ccccc1 | n | n | n | 32
CCOc1ccccc1NC(=O)CCc1nnc2ccc(N3CCCCC3)nn12 | n | n | n | n
Cc1cccc(NC(c2cccnc2)c2ccc3ccc(C)nc3c2O)n1 (stereo not given) | n | n | n | n
COc1cc(C2C=C(c3cccc(NC(C)=O)c3)Nc3ncnn32)cc(OC)c1OC (stereo not given) | n | n | n | 52
Cc1ccc(C(C2=C(O)CCCC2=O)C2C(=O)CCCC2=O)o1 (stereo not given) | n | n | n | n
SMILES | FBW7 act | MITF inh | GPR151 activ | TEAD-YAP block
COc1ccc(CNc2ccc(C(=O)Nc3ccc(C)cc3C)cc2[N+](=O)[O-])cc1 | n | n | n | 56
O=C(N/N=C/C=C\c1ccco1)c1ccncc1 | n | n | n | n
Cc1nc(C(C)NC(=O)c2cc(COc3ccc(F)cc3F)on2)cs1 (stereo not given) | 2.0 | n | n | n
COc1ccc2cc3c(N)nn(C(=O)Cc4ccccc4OC)c3nc2c1 | n | n | n | 33
CC(C)(C)c1ccc(/C=C/C(=O)Nc2nccs2)cc1 | n | n | n | n
CCOc1ccc(N(C)C(=O)CN2Cc3ccccc3C2=O)cc1 | n | n | n | n
Cc1ccc(N2CCN(C(=O)c3cc4cc(Br)ccc4oc3=O)CC2)cc1C | n | n | n | n
O=C(CCS(=O)(=O)c1ccccc1)NNC(=O)c1nn(-c2ccc(Cl)cc2)cc1O | n | n | n | n
Nn1c(Cc2ccccc2F)nnc1SCc1cc(=O)oc2cc(O)c(O)cc12 | n | 95 | n | n
COc1ccc(/C=N/NC(=O)c2cn(C)c3ccccc23)cc1O | n | n | n | 33
CCCOc1ccc(C2C(C(=O)OC)=CN(CCOC)C=C2C(=O)OC)cc1 | 2.1 | n | n | n
CCOC(=O)c1sc2ncnc(Nc3ccc(C)cc3Br)c2c1C | n | n | n | 58.8
COCC(=O)NC1CCN(C(=S)Nc2ccccc2Cl)CC1 | n | n | n | n
NC(=O)C(C(=O)/C=C/c1ccc(Cl)cc1)=C1SCCS1 | n | n | n | 44
CCOC(=O)N1CCN(C(c2ccccn2)c2cc(Cl)c3cccnc3c2O)CC1 (stereo not given) | n | 53 | n | n
O=C(Nc1cccc(-n2cnnn2)c1)C1CCCN(Cc2ccccc2)C1 (stereo not given) | n | n | n | n
COc1ccc(-c2nc(C(N)=O)c3[nH]c(=O)n(-c4ccc(Cl)cc4)c3n2)cc1O | n | n | n | 51.5
Cc1ccc(S(=O)(=O)NCC(=O)OCC(=O)c2ccc(OC(F)F)cc2)cc1 | n | n | n | n
CCN(CC)CCn1c2ccccc2c2cnc(N)c(C#N)c21 | n | n | n | 81.1
COc1ccc(CCN2CC3=C(C2=O)C(c2ccc(O)c(OC)c2)NC(=O)N3)cc1 (stereo not given) | n | n | n | n
CCSCCOC(=O)c1[nH]c2c(c1C)C(=O)CC(c1cccs1)C2 (stereo not given) | n | n | n | 55.0
O=C(CCl)N(CC1=CCSC1)c1ccccc1 | n | n | n | 46.8
Cc1ccc2ncnc(NCCc3ccccc3)c2c1 | n | n | n | 50
COc1ccc2c(c1)O[C@@H]1COc3cc(OC)c(OC)cc3[C@@H]1C2=O | n | n | n | 32.3
O=[N+]([O-])c1cccc(CSc2nc(NCc3ccco3)c3ccccc3n2)c1 | n | n | n | n
SMILES | FBW7 act | MITF inh | GPR151 activ | TEAD-YAP block
O=S1(=O)NC(c2cccc(F)c2)Nc2ccccc21 (stereo not given) | n | n | n | n
COc1ccc(Nc2cc(-c3cncc(-c4ccccc4)c3)nc(C)n2)cc1 | n | n | n | 50
COc1ccc(/C=N/NC(=O)COc2cccc(Cl)c2)cc1Br | n | n | n | n
Cc1cc2c(N3CCN(c4ccccn4)CC3)ncnc2s1 | n | n | n | 41.0
COc1cc(/C=N/NC(=O)C(C)Nc2ccc(Cl)cc2)ccc1O (stereo not given) | n | n | n | n
COc1cc(/C=N/NC(=O)c2cc(OC)c(OC)c(OC)c2)cc(OC)c1O | n | n | n | 56
COC(=O)Cn1c(SCc2cc(C)ccc2C)nc2ccsc2c1=O | n | n | n | 63.1
O=C1NC(=Nc2ccccc2)S/C1=C/c1ccc(O)c(O)c1 | n | n | n | 47
CC1CN(C(=O)c2cccs2)CC(C)O1 (stereo not given) | n | n | n | n
